PubChem BioAssay (EPA / NIEHS)
“And” between values parts separate entries of the source, which are not always exact repeats. Equal values may be shown once. More than one record can exist for a structure, and the calls need not agree. The source made the active and inactive calls. How the source made its calls: active means hit-call score of the fitted dose curve at least 0.9, where 1 is the maximum; inactive means score below 0.9.

Experiments:
[1] = biological target: Bile acid receptor (Homo sapiens) (UniProt Q96RI1); assay: ATG_IR1_CIS: Attagene CIS-FACTORIAL HepG2 Assay for human Nuclear Receptor Subfamily 1 Group H Member 4 (NR1H4), IR1 submotif (AID 2282946); settings: IR1 reporter transcription, actives raise or lower the signal
Outline: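 Transient MRTU transfection, HepG2; 24 h dosing; RNA → RT-PCR → 6-FAM primer extension → HpaI digest → capillary electrophoresis fluorescence. Gain/loss of signal fitted relative to DMSO.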

[2] = ATG_GRE_CIS: Attagene CIS-FACTORIAL HepG2 Assay for human Glucocorticoid Response Elements (GRE) (AID 2282947); settings: HepG2 GRE cis-reporter, Attagene multiplex mRNA; actives raise or lower the signal
Outline: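 HepG2 cells transiently transfected with multiple cis-promoter reporter units measure endogenous TF activity; 24 h compound exposure. Reporter mRNA quantified by RT-PCR, FAM labelling, HpaI digestion and capillary electrophoresis; bidirectional fit vs DMSO baseline.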

[3] = ATG_M_32_CIS: Attagene CIS-FACTORIAL HepG2 Assay for M32 Transcription Factor (Internal Marker) (AID 2282949); settings: HepG2 Attagene cis-factorial M32 reporter, mRNA; actives raise or lower the signal;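 further: background control marker of the multiplexed CIS panel rather than a real target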
Outline: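 Internal background marker read-out: RT-PCR/capillary electrophoresis fluorescence of reporter transcripts from transiently transfected HepG2 cells after 24 h chemical exposure. Activity fitted bidirectionally relative to DMSO negative control.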

[4] = ATG_M_06_CIS: Attagene CIS-FACTORIAL HepG2 Assay for M06 Transcription Factor (Internal Marker) (AID 2282950); settings: HepG2 Attagene CIS-FACTORIAL M06 internal marker reporter; actives raise or lower the signal
Outline: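 Measured 24 h post-dosing in transiently transfected HepG2 cells, this internal-marker endpoint reports reporter mRNA via RT-PCR with fluorescent primer extension and capillary electrophoresis. DMSO served as negative control and baseline for bidirectional fitting.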

[5] = biological target: Hypoxia-inducible factor 1-alpha (Homo sapiens) (UniProt Q16665); assay: ATG_HIF1a_CIS: Attagene CIS-FACTORIAL HepG2 Assay for human Hypoxia Inducible Factor 1 (HIF1A) (AID 2282951); settings: HepG2 Attagene cis-factorial HIF1a reporter transcription; actives raise or lower the signal
Outline: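 Dosed 24 h, transfected HepG2 cells yielded total RNA whose reporter transcripts were RT-PCR-amplified and sized by capillary electrophoresis using fluorescent labelling; DMSO defined baseline, with gain and loss of signal both fitted.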

[6] = biological target: Hepatocyte nuclear factor 6 (Homo sapiens) (UniProt Q9UBC0); assay: ATG_HNF6_CIS: Attagene CIS-FACTORIAL HepG2 Assay for human Hepatocyte Nuclear Factor 6 (HNF6) (AID 2282952); settings: HepG2 Attagene cis-factorial HNF6 reporter transcription; actives raise or lower the signal
Outline: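 HepG2 cells transiently transfected with cis-element-driven multiple reporter transcription units, dosed 24 h; reporter mRNA quantified by RT-PCR, FAM primer extension, HpaI digestion and capillary electrophoresis; bidirectional fit versus DMSO baseline.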

[7] = biological target: Heat shock factor protein 1 (Homo sapiens) (UniProt Q00613); assay: ATG_HSE_CIS: Attagene CIS-FACTORIAL HepG2 Assay for human Heat Shock Transcription Factor 1 (HSE) (AID 2282953); settings: HepG2 HSE cis-reporter, Attagene RNA transcription; actives raise or lower the signal
Outline: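 Reporter mRNA induction in HepG2 is measured 24 h after dosing, using transiently transfected multiplexed cis-regulated reporter units. Signal comes from capillary electrophoresis of labelled RT-PCR products, with DMSO as negative control.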

[8] = ATG_MRE_CIS: Attagene CIS-FACTORIAL HepG2 Assay for human Metal Responsive Element (MRE) (AID 2282954); settings: HepG2 MRE cis-reporter transcription, Attagene multiplex; actives raise or lower the signal
Outline: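 HepG2 cells transiently transfected with multiple cis-element reporter units measure endogenous MTF1-driven transcription. After 24 h compound exposure, reporter mRNA is quantified by RT-PCR with 6-FAM labelling, HpaI digestion and capillary electrophoresis; bidirectional fits versus DMSO.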

[9] = ATG_PBREM_CIS: Attagene CIS-FACTORIAL HepG2 Assay for human Phenobarbital-responsive Enhancer Module (PBREM) (AID 2282955); settings: HepG2 PBREM cis-reporter, Attagene multiplexed transcription; actives raise or lower the signal
Outline: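 Transfected liver-derived HepG2 cells exposed 24 h; PBREM reporter transcript quantified via RT-PCR and capillary electrophoresis, with activity in either direction referenced to DMSO.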

[10] = ATG_ISRE_CIS: Attagene CIS-FACTORIAL HepG2 Assay for human Interferon Regulatory Factor 1 (IRF1) binding to an Interferon-Stimulated Response Element (ISRE) (AID 2282948); settings: HepG2 ISRE cis-reporter (Attagene), mRNA transcription readout; actives raise or lower the signal
Outline: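 Cell-based cis-reporter assay; HepG2; 24 h exposure; reporter mRNA by RT-PCR plus capillary electrophoresis fluorescence; activity in either direction scored relative to DMSO.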

Sequence of Bile acid receptor (Homo sapiens) (Q96RI1 whole entry, looked up): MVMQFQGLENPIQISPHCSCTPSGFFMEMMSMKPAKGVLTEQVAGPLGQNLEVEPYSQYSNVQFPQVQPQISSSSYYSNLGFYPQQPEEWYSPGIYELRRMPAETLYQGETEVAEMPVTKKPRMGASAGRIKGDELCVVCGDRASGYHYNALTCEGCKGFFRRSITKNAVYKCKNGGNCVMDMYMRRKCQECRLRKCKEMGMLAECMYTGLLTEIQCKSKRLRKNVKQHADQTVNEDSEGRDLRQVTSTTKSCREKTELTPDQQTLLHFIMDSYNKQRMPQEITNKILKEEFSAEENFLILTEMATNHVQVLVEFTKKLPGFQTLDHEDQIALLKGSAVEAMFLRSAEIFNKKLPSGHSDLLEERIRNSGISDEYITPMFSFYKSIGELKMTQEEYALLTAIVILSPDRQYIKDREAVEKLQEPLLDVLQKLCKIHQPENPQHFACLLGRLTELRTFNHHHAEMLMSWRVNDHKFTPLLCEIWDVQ
Sequence of Hepatocyte nuclear factor 6 (Homo sapiens) (Q9UBC0 whole entry, looked up): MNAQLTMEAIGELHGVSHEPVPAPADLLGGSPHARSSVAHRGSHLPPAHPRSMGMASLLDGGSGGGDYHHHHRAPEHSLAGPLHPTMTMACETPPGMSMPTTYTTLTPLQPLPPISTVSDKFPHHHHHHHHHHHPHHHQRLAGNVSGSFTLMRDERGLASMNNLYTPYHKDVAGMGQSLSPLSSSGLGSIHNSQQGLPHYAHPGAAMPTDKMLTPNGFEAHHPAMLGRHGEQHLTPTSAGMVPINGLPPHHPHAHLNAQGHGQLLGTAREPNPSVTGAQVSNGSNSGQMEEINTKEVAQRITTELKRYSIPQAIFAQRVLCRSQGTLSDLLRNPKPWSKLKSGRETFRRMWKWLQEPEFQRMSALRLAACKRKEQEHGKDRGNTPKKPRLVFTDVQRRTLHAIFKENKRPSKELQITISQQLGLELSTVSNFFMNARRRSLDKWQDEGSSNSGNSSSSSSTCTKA
Sequence of Hypoxia-inducible factor 1-alpha (Homo sapiens) (Q16665 whole entry, looked up): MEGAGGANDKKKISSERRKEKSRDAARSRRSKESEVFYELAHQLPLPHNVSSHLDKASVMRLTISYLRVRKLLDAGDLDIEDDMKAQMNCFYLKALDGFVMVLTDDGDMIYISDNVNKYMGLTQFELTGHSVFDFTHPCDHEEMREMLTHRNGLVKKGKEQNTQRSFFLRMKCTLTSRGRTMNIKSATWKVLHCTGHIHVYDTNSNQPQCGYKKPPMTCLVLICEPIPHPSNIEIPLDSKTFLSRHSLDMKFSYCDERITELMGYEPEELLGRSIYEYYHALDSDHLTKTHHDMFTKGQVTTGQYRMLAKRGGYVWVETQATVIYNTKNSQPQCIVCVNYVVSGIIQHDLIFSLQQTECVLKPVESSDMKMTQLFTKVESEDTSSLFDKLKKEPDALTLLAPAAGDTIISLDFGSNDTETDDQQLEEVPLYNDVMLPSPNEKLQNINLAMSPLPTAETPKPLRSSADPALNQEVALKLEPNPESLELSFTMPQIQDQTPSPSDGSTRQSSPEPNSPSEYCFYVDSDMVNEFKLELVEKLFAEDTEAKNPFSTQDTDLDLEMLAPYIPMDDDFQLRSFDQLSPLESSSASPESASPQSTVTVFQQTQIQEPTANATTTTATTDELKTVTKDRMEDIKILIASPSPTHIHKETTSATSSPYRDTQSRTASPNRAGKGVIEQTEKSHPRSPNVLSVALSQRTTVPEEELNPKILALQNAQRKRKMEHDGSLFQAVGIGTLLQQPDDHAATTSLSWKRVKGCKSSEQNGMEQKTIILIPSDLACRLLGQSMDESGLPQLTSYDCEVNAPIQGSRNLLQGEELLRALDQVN
Sequence of Heat shock factor protein 1 (Homo sapiens) (Q00613 whole entry, looked up): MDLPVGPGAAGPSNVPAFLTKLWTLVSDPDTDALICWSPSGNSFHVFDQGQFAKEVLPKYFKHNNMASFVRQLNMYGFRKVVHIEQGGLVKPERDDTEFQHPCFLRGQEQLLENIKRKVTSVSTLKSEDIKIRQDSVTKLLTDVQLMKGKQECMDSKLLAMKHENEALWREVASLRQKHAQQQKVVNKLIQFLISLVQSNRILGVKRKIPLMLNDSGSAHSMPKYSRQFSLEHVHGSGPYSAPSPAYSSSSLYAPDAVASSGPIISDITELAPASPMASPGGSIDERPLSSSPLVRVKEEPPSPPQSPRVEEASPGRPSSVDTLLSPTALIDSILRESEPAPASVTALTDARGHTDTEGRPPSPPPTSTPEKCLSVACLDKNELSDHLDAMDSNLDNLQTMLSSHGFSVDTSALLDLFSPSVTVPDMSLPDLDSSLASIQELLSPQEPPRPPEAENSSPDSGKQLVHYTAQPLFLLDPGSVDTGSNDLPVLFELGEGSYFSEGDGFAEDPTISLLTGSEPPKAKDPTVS

SMILES | outcome [1] | outcome [2] | outcome [3] | outcome [4] | outcome [5] | outcome [6] | outcome [7] | AC50 [8] | outcome [8] | outcome [9] | AC50 [10] | AC50 [7] | AC50 [9] | outcome [10] | AC50 [5] | AC50 [1] | AC50 [2]
CCCCCCCCCCCC[N+](C)(C)C | inactive | inactive | inactive | inactive | inactive | inactive | inactive | 33.4 µM (active) | inactive | inactive |  |  |  |  |  |  | 
CCN(Cc1cccnc1)C(=O)c1cccc(Cl)c1[C@]1(C)C(=O)N(Cc2ccc(OC)cc2OC)c2ccc(Cl)cc21 | inactive | inactive | inactive | inactive | inactive | inactive |  | 7.17 µM (active) |  |  | 7.7 µM (active) | 40.4 µM (active) | 1.47 µM (active) |  |  |  | 
Cc1ccc(C(C)C)cc1 | inactive | inactive | inactive | inactive | inactive | inactive | inactive |  | inactive | inactive |  |  |  | inactive |  |  | 
CN(C)C(=O)C1(N2CCCCC2)CCN(CC[C@@]2(c3ccc(Cl)c(Cl)c3)CN(C(=O)c3ccccc3)CCO2)CC1 | inactive | inactive | inactive | inactive |  | inactive | inactive |  | inactive | inactive |  |  |  |  | 1.01 µM (active) |  | 
CC1=CC(=O)/C(=C(/C)O)C(=O)O1 | inactive | inactive | inactive | inactive | inactive | inactive | inactive |  | inactive | inactive |  |  |  | inactive |  |  | 
Clc1cc(Cl)c2c(c1)N=C1CCCCCN1C2 | inactive | inactive | inactive | inactive | inactive | inactive | inactive |  | inactive | inactive |  |  |  | inactive |  |  | 
O=C(O)c1ccccc1C(=O)OCc1ccccc1 | inactive | inactive | inactive | inactive | inactive | inactive | inactive |  | inactive | inactive |  |  |  | inactive |  |  | 
O=C(O)Cn1c(=O)n(Cc2ccc(Br)cc2F)c(=O)c2ccc(Cl)cc21 | inactive | inactive | inactive | inactive | inactive | inactive | inactive |  | inactive | inactive |  |  |  |  |  |  | 
CC(C)(C)c1csc(-c2cc3cc(OCc4ccccc4CC(=O)O)ccc3o2)n1 | inactive | inactive | inactive | inactive | inactive | inactive |  | 43.8 µM (active) |  | inactive | 33.4 µM (active) | 62.7 µM (active) |  |  |  |  | 
NC(=O)c1nc(-c2cccc(-c3cc(F)ccc3OCC(F)(F)C(F)(F)F)c2)n[nH]1 |  | inactive | inactive | inactive |  | inactive |  | 51.2 µM (active) |  |  |  | 59.9 µM (active) |  |  | 2.7 µM (active) | 51.6 µM (active) | 
CC[C@H](NC(=O)c1cc(F)ccc1NS(=O)(=O)c1cccc2cccnc12)c1ccccc1 | inactive | inactive | inactive | inactive | inactive | inactive | inactive |  | inactive |  |  |  |  |  |  |  | 
CCN(CC)C(=O)c1cc(S(=O)(=O)Cc2ccccc2)c(N2CCC(c3ccccc3)CC2)cc1N(CC)CCN(C)C | inactive | inactive | inactive | inactive |  | inactive | inactive | 3.7 µM (active) |  | inactive |  |  |  | inactive | 3.7 µM (active) |  | 
COCC(C)OCC(C)OCC(C)O (stereo not drawn) | inactive | inactive | inactive | inactive | inactive | inactive | inactive |  | inactive | inactive |  |  |  | inactive |  |  | 
CCOC(=O)O[C@H](C)OC(=O)c1ccc2c(c1)cc(C(=O)NC1CCN(C(C)C)CC1)n2Cc1cc(-c2ccc(Cl)s2)on1 | inactive | inactive | inactive | inactive |  | inactive | inactive | 51.1 µM (active) |  | inactive |  |  |  |  | 20.9 µM (active) |  | 
CCCC(=O)OCCC(C)C | inactive | inactive | inactive | inactive | inactive | inactive | inactive |  | inactive |  |  |  |  | inactive |  |  | 
COc1cc(C(=O)NC2CCN(C)CC2)ccc1Nc1ncc2c(n1)N(C1CCCC1)CC(F)(F)C(=O)N2C | inactive |  | inactive | inactive | inactive | inactive | inactive | 2.37 µM (active) |  | inactive | 4.8 µM (active) |  |  |  |  |  | 0.872 µM (active)
COc1ccc2cc(S(=O)(=O)N[C@H](CC(=O)N[C@H](Cc3ccc(CN4[C@H](C)CCC[C@@H]4C)cc3)C(=O)N(C)C(C)C)c3ccc4c(c3)OCO4)ccc2c1 | inactive | inactive | inactive | inactive |  | inactive | inactive | 11 µM (active) |  | inactive | 11 µM (active) |  |  |  | 1.38 µM (active) |  | 
CC/C(=C(/CC)c1ccc(O)cc1)c1ccc(O)cc1 | inactive | inactive | inactive | inactive | inactive | inactive | inactive | 15.2 µM (active) [middle of 4 runs] | inactive |  |  | 20 µM (active) and 18.7 µM (active) and 20.2 µM (active) |  |  |  | 15.4 µM (active) and 2.2 µM (active) | 
